Assay results: PubChem BioAssay (EPA / NIEHS)
Where “and” joins values, the source holds several entries; their conditions need not be identical. Identical values can stand only once. Inconclusive results are not listed. Some compounds were tested as several samples or in several runs, with calls that do not always agree. Calls of active or inactive are those of the source. The calls were made as follows, unless noted: active = hit-call score of the fitted dose curve at least 0.9, where 1 is the maximum; inconclusive = response in the unintended direction; inactive = score below 0.9.

system: not listed separately; experiment: CCTE_Deisenroth_AIME_384WELL_CTox_Inactive: Cytotoxicity Assessment (CTOX) in CCTE's 384-well Estrogen Receptor Transactivation Assay without AIME metabolic competence (metabolism negative), Deisenroth Lab (AID 2284039);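 also: cell viability via live-cell protease substrate cleaved to fluorescent probe; cells exposed 24 h to medium preincubated 2 h with alginate-water beads without S9; loss of fluorescence signal means loss of viability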
Outline: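 Metabolism-negative arm: chemicals (10-point, 0.002 - 200 uM) preincubated 2 h with alginate-water lids, medium moved onto VM7Luc4E2 cells for 24 h. Fluorescent live-cell protease readout; bidirectional curve fit.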

Row | Structure (SMILES) | AC50 | outcome
1 | Oc1cc2ccccc2c2ccccc12 | 10.3 µM (active) | 
2 | COc1ccc([N+](=O)[O-])cc1N | 100 µM (active) | 
3 | N#C[C@@H]1CC(F)(F)CN1C(=O)CNC1CC2CCC(C1)N2c1ncccn1 (stereo partly specified) |  | inactive
4 | O=C(O)c1ccccc1C(c1ccc(O)cc1)c1ccc(O)cc1 |  | inactive
5 | CCCCCCCCC(=O)O |  | inactive
6 | Cc1ccc(S(=O)(=O)O)c(C)c1 |  | inactive
7 | CCCCCCCC(=O)O |  | inactive
8 | OC1CCCCC1 |  | inactive
9 | CCN(CC)CCNc1ccc(CNC=O)c2sc3ccc(OC)cc3c(=O)c12 | 120 µM (active) | 
10 | CCCCOCCO |  | inactive
11 | CCCCCCCCCCCCCCCS(=O)(=O)Oc1ccccc1 |  | inactive
12 | CC#C[C@]1(O)CC[C@H]2[C@@H]3CCC4=CC(=O)CCC4=C3[C@@H](c3ccc(N(C)C)cc3)C[C@@]21C |  | inactive
13 | OCCC(F)(F)C(F)(F)C(F)(F)C(F)(F)C(F)(F)C(F)(F)F |  | inactive
14 | CC(C)(C)c1ccc(O)c(C(C)(C)C)c1 | 179 µM (active) | 
15 | CCCCCCCCCCCCN1CCCC1=O | 57.1 µM (active) | 
16 | CN1CCC[C@H]1c1cccnc1 |  | inactive
17 | c1ccc2cc3c(ccc4ccccc43)cc2c1 |  | inactive

system: not listed separately; experiment: CCTE_Shafer_MEA_dev_active_electrodes_number: CCTE's Neural Network Formation Assay for Number of Active Electrodes, Shafer Lab (AID 2284040);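 as to AC50: potency for loss of active electrodes versus DMSO so lower counts are hits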
Outline: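 Primary rat cortical neurons on 16-electrode MEA wells, exposed from day 0 through day 12 with compound renewed at DIV 5 and 9 feeds. Active electrodes (mean firing ≥5 spikes/min) counted at DIV 5, 7, 9, 12; trapezoidal AUC across days, loss-of-signal versus DMSO.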

Row | Structure (SMILES) | outcome | AC50
18 | CC(O)CO (stereo unspecified) | inactive | 
19 | OCCC(F)(F)C(F)(F)C(F)(F)C(F)(F)C(F)(F)C(F)(F)C(F)(F)C(F)(F)F | inactive | 
20 | CC#C[C@]1(O)CC[C@H]2[C@@H]3CCC4=CC(=O)CCC4=C3[C@@H](c3ccc(N(C)C)cc3)C[C@@]21C |  | 4.73 µM (active) and 17.8 µM (active)
21 | OCCC(F)(F)C(F)(F)C(F)(F)C(F)(F)C(F)(F)C(F)(F)F | inactive | 
22 | c1ccc2c(c1)Cc1ccccc1-2 | inactive | 
23 | C=C(C)C(=O)OCCC(F)(F)C(F)(F)C(F)(F)C(F)(F)C(F)(F)C(F)(F)F | inactive | 
24 | c1ccc2c(c1)ccc1ccccc12 | inactive | 
25 | CN1CCC[C@H]1c1cccnc1 | inactive | 
26 | CC1=C(/C=C/C(C)=C/C=C/C(C)=C/C(=O)O)C(C)(C)CCC1 |  | 15 µM (active)
27 | c1ccc2cc3c(ccc4ccccc43)cc2c1 | inactive | 

molecular target: Estrogen receptor (Homo sapiens) (UniProt P03372); experiment: CCTE_Deisenroth_AIME_384WELL_LUC_Shift: CCTE's 384-well Estrogen Receptor Transactivation Assay with AIME metabolic competence data shift (ERTA luciferase; difference in metabolism positive and negative), Deisenroth Lab (AID 2284041; active = hit-call score of the fitted dose curve at least 0.9, where 1 is the maximum; inactive = score below 0.9;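 also: shift is response with S9 minus without S9 so positive means metabolism raised ER signal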)
Outline: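 Here, parent compounds undergo 2 h phase I metabolism by PB/BNF-induced rat S9 before 24 h transactivation in VM7Luc4E2 cells; the curve models S9-positive minus S9-negative response over a 10-point series.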

Sequence of Estrogen receptor (Homo sapiens) (P03372 whole entry, looked up): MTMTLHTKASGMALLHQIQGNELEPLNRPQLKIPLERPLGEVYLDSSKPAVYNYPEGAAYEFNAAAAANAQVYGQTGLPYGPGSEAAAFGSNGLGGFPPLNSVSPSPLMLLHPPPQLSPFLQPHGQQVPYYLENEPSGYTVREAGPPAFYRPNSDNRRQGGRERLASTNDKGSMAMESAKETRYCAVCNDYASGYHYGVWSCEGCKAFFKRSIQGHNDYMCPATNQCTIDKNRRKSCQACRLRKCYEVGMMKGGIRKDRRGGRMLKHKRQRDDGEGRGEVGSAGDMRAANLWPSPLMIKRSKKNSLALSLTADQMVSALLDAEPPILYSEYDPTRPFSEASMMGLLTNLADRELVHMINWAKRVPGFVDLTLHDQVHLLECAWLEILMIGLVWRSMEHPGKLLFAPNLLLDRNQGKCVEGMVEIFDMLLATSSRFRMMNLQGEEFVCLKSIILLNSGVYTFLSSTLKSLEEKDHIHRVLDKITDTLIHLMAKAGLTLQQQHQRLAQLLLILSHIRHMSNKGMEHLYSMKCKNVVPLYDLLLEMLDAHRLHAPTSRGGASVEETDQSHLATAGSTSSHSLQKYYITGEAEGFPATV

Row | Structure (SMILES) | outcome | AC50
28 | Oc1cc2ccccc2c2ccccc12 | inactive | 
29 | COc1ccc([N+](=O)[O-])cc1N | inactive | 
30 | N#C[C@@H]1CC(F)(F)CN1C(=O)CNC1CC2CCC(C1)N2c1ncccn1 (stereo partly specified) | inactive | 
31 | O=C(O)c1ccccc1C(c1ccc(O)cc1)c1ccc(O)cc1 |  | 126 µM (active)
32 | CCCCCCCCC(=O)O | inactive | 
33 | Cc1ccc(S(=O)(=O)O)c(C)c1 | inactive | 
34 | CCCCCCCC(=O)O |  | 42.1 µM (active)
35 | C[C@@H]1C[C@H]2[C@@H]3CCC4=CC(=O)C=C[C@]4(C)[C@@]3(F)[C@@H](O)C[C@]2(C)[C@@]1(O)C(=O)COP(=O)(O)O | inactive | 
36 | OCCC(F)(F)C(F)(F)C(F)(F)C(F)(F)C(F)(F)C(F)(F)C(F)(F)C(F)(F)F | inactive | 
37 | OC1CCCCC1 | inactive | 
38 | CCN(CC)CCNc1ccc(CNC=O)c2sc3ccc(OC)cc3c(=O)c12 |  | 5.72 µM (active)
39 | CCCCCCC(=O)O | inactive | 
40 | CCCCOCCO | inactive | 
41 | CCCCC(CC)COC(=O)CCCCC(=O)OCc1ccccc1 (stereo unspecified) | inactive | 
42 | CCCCCCCCCCCCCCCS(=O)(=O)Oc1ccccc1 | inactive | 
43 | COCC(C)OCC(C)O (stereo unspecified) | inactive | 
44 | ClC1=C(Cl)C(Cl)(Cl)C(Cl)=C1Cl | inactive | 
45 | CC#C[C@]1(O)CC[C@H]2[C@@H]3CCC4=CC(=O)CCC4=C3[C@@H](c3ccc(N(C)C)cc3)C[C@@]21C | inactive | 
46 | COC(=O)CCCCC(=O)OC | inactive | 
47 | OCCC(F)(F)C(F)(F)C(F)(F)C(F)(F)C(F)(F)C(F)(F)F | inactive | 
48 | CC(C)(C)c1ccc(O)c(C(C)(C)C)c1 |  | 77.6 µM (active)
49 | CCCCCCCCCCCCN1CCCC1=O | inactive | 
50 | CN1CCC[C@H]1c1cccnc1 | inactive | 
51 | c1ccc2cc3c(ccc4ccccc43)cc2c1 |  | 64.2 µM (active)

system: not listed separately; experiment: CCTE_Shafer_MEA_dev_burst_rate: CCTE's Neural Network Formation Assay for Burst Rate, Shafer Lab (AID 2284042; active = hit-call score of the fitted dose curve at least 0.9, where 1 is the maximum; inactive = score below 0.9;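 as to AC50: potency for loss of burst rate below DMSO control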)
Outline: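 Cells plated, treated day 0; recorded DIV 5, 7, 9, 12; fed and re-treated DIV 5, 9. Endpoint: bursts per recording time, active-electrode well mean, trapezoidal AUC, fitted in decreasing direction against DMSO baseline.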

Row | Structure (SMILES) | outcome | AC50
52 | CC(O)CO (stereo unspecified) | inactive | 
53 | OCCC(F)(F)C(F)(F)C(F)(F)C(F)(F)C(F)(F)C(F)(F)C(F)(F)C(F)(F)F | inactive | 
54 | CC#C[C@]1(O)CC[C@H]2[C@@H]3CCC4=CC(=O)CCC4=C3[C@@H](c3ccc(N(C)C)cc3)C[C@@]21C | inactive | 5.1 µM (active)
55 | OCCC(F)(F)C(F)(F)C(F)(F)C(F)(F)C(F)(F)C(F)(F)F | inactive | 
56 | c1ccc2c(c1)Cc1ccccc1-2 | inactive | 
57 | C=C(C)C(=O)OCCC(F)(F)C(F)(F)C(F)(F)C(F)(F)C(F)(F)C(F)(F)F | inactive | 
58 | c1ccc2c(c1)ccc1ccccc12 | inactive | 
59 | CN1CCC[C@H]1c1cccnc1 | inactive | 
60 | CC1=C(/C=C/C(C)=C/C=C/C(C)=C/C(=O)O)C(C)(C)CCC1 |  | 4.01 µM (active)
61 | c1ccc2cc3c(ccc4ccccc43)cc2c1 | inactive | 

system: not listed separately; experiment: CCTE_Shafer_MEA_dev_bursting_electrodes_number: CCTE's Neural Network Formation Assay for Number of Bursting Electrodes, Shafer Lab (AID 2284043);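 as to AC50: potency is for loss of bursting electrodes relative to DMSO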
Outline: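 Primary rat cortical neurons were cultured on PEI-coated 48-well MEA plates (16 electrodes/well) and exposed from plating through day 12, with compound renewed at feeds on DIV 5 and 9. Electrodes bursting ≥1 per 2 min were counted on DIV 5, 7, 9, 12; trapezoidal AUC taken.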

Row | Structure (SMILES) | outcome | AC50
62 | CC(O)CO (stereo unspecified) | inactive | 
63 | OCCC(F)(F)C(F)(F)C(F)(F)C(F)(F)C(F)(F)C(F)(F)C(F)(F)C(F)(F)F |  | 26 µM (active)
64 | CC#C[C@]1(O)CC[C@H]2[C@@H]3CCC4=CC(=O)CCC4=C3[C@@H](c3ccc(N(C)C)cc3)C[C@@]21C |  | 2.8 µM (active) and 15 µM (active)
65 | OCCC(F)(F)C(F)(F)C(F)(F)C(F)(F)C(F)(F)C(F)(F)F | inactive | 
66 | c1ccc2c(c1)Cc1ccccc1-2 | inactive | 
67 | C=C(C)C(=O)OCCC(F)(F)C(F)(F)C(F)(F)C(F)(F)C(F)(F)C(F)(F)F | inactive | 
68 | c1ccc2c(c1)ccc1ccccc12 | inactive | 
69 | CN1CCC[C@H]1c1cccnc1 | inactive | 
70 | c1ccc2cc3c(ccc4ccccc43)cc2c1 | inactive | 
